PubChem BioAssay (NCI)
About 83,000 compounds went through this panel and 20% of them were active in at least one assay; those are over-represented in the sample as a whole.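 48-hour exposure, single concentration, 96-well plates; percent growth endpoint where 0 means no net growth. Active: below 10.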 Unmarked numbers belong to inactive results.

System: HL-60(TB) leukemia
Assay: NCI-60 one-dose screen, 48 h (100 = growth as untreated, 0 = no growth, -100 = all killed)
Details: 10 µM unless noted

Row | SMILES | growth [%]
1 | COc1cc(C2CC(c3ccc(C)cc3)=NN2C=O)ccc1Oc1ccnc2cc(Cl)ccc12 (stereo not drawn) | 94.8
2 | N#Cc1c(-c2cccc(F)c2)cc(-c2cccnc2)[nH]c1=O | 98
3 | Cc1ccc(C(=O)c2ccc(CC(=O)N=Nc3c(O)[nH]c4ccc(Br)cc34)n2C)cc1 | 89.4
